# Measured values taken from publication PMC7826789 (International Journal of Molecular Sciences, 2021).
# Test system: PDPK1
smiles,measurement,value
CNc1nc(-c2ccc3c(N)n[nH]c3c2)cc(N2C[C@@H](C(=O)NC3CCCCC3)CC[C@H]2C)n1 [GSK2334470],Kinases covered,PDPK1
